From paper PMC5540273 (PLoS ONE, 2017)

Legend:
Conditions in all cases: concentration: 1 μM, replicates: in singlicate; n = 1
ERK8 = system: T1, ERK8
T1 construct: gene MAPK15

ERN1 = system: ERN1
FAK = system: T2, FAK
T2 construct: gene PTK2

FER = system: FER
FES = system: FES
FGFR1 = system: FGFR1
FGFR2 = system: FGFR2
FGFR3 = system: FGFR3
FGFR4 = system: FGFR4
FGR = system: FGR
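Also: KINOMEscan kinase panel screen.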

Structure (SMILES)	%Inh (ERK8) [%]	%Inh (ERN1) [%]	%Inh (FAK) [%]	%Inh (FER) [%]	%Inh (FES) [%]	%Inh (FGFR1) [%]	%Inh (FGFR2) [%]	%Inh (FGFR3) [%]	%Inh (FGFR4) [%]	%Inh (FGR) [%]
CNc1nc(-c2ccc3c(N)n[nH]c3c2)cc(N2C[C@@H](C(=O)Nc3ccccc3)CC[C@H]2C)n1 [GSK2298859]	0	2	0	33	0	23	0	16	0	22
CCCCc1nn2ncccc2c1-c1ccnc(NC2CC2)n1 [GW684374]	0	0	0	0	0	0	0	5	0	7
CS(=O)(=O)CCNCc1nc(-c2ccc3ncnc(Nc4ccc(OCc5ccccc5)c(Cl)c4)c3c2)cs1.Cl [GW582764]	0	0	0	0	0	0	0	0	0	18
O=C(Nc1n[nH]c2nc(-c3cccs3)c(Br)cc12)C1CCCC1 [SB-743341]	61	43	1	20	18	28	0	2	3	23
Cc1ccccc1-c1cc(-c2c[nH]nc2-c2ccccn2)ccn1 [GW680061]	0	0	0	2	0	0	0	0	0	15
COC(=O)c1cccc(NC(=O)NC2CCN(c3ccnc(Nc4ccc(OC)cc4)n3)C2)c1 (stereo not shown) [GSK1379746]	0	5	0	13	0	0	0	0	4	11
O=C(Nc1n[nH]c2nc(-c3cccs3)c(Br)cc12)C1CC1 [SB-735297]	87	0	0	0	10	0	0	0	0	13
Cc1ccc(NC(=O)Nc2ccc(Cl)cc2)cc1-c1ccc(C(=O)Nc2ccncc2)cc1 [GSK1398472]	0	0	0	15	0	0	39	13	14	18
O=c1cc(N2CCOCC2)nc2n(Cc3ccccc3F)ccn12 [GSK2297428]	0	7	0	36	0	0	12	10	0	4
COc1ccc(CSc2nnc(-c3ccc4c(c3)CCO4)o2)cc1	0	0	0	0	12	0	0	0	0	14
COC(=O)c1cccc(NC(=O)NC2CCN(c3ccnc(Nc4ccc(F)cc4)n3)C2)c1 (stereo not shown) [GSK1379725]	0	0	0	0	0	0	4	4	9	12
Cc1ccc(NC(=O)c2ccc(Cl)cc2)cc1-c1ccc(C(=O)Nc2ccncc2)cc1 [GSK1398467]	0	0	0	24	0	0	0	7	18	40
Cl.Cl.Cl.N#Cc1ccc(CCNc2nccc(-c3cccc(CN4CCNCC4)c3)n2)cc1 [GSK2137462]	28	25	56	4	6	0	10	17	22	23
CN1c2ccc(-c3ccc(C(N)=O)cc3)cc2-c2[nH]ncc2S1(=O)=O	17	0	–	8	11	5	0	0	0	20
NS(=O)(=O)c1cccc(N/C=C2\C(=O)Nc3ccc(S(=O)(=O)Cc4c(Cl)cccc4Cl)cc32)c1 [GSK398099]	0	7	0	7	1	0	0	7	9	31
CC(C)c1ccc(O)cc1Nc1ccnc2ccc(C(F)(F)F)cc12 [GW482059]	17	8	0	14	0	10	2	5	57	9
Cc1nccc(-c2c(-c3ccc(F)cc3)ncn2CCCN2CCOCC2)n1.Cl [SB-282975]	9	0	35	26	12	38	22	33	0	0
